Assay outcomes as filed in PubChem BioAssay.
TGFb SMAD3 inh = qHTS for Inhibitors of TGF-b. HepG2 CAGA-GFP TGF-b/SMAD3 reporter, GFP fluorescence, 18 h; TGF-beta stimulated, 500 pg/mL final. Potency, µM (series often up to 46.1 µM), inactives show top-dose activity, negative = inhibition, usual class: inhibitors. actives 1.2% (n = 410,000). AID 588855, 2011; also: % is scaled to controls: 0 for no effect and ±100 for the full control effect; nearly all actives have a fitted effect of over 65% in size
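GFP signal (ex488/em500-530) from TGF-beta-stimulated HEPG2 CAGA-GFP cells, 500 pg/mL final, 18 h at 37 degrees C in DMEM plus 1% FBS, normalized to unstimulated and DMSO-stimulated controls.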
HepG2 tox = qHTS for Inhibitors of TGF-b: Cytotox Counterscreen | HepG2 CAGA-GFP viability, ATP luminescence, 18 h | Potency, µM (doses to about 46.1 µM), inactives show at the highest dose activity change, negative = cytotoxicity, most hits filed as cytotoxic | actives 0.76% (n = 410,000) | AID 588856, 2011
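CellTiter-Glo luminescence gave cytotoxicity after 18 hours at 37 degrees C. The cells were HepG2 CAGA-GFP in 1% FBS DMEM, stimulated with 500 pg/mL TGF-beta after compound addition. %Activity was normalised to no-cell wells (complete cell-killing) and DMSO (no toxicity), and curves were fitted and classified.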
ATXN2 expr inh = Primary qHTS for Inhibitors of ATXN expression; HEK-293 ATXN2-luciferase reporter, luminescence, 24 h; Potency, µM (top dose mostly 57 µM), inactives show at the highest dose activity change, negative = inhibition, actives largely listed as inhibitors; actives 0.72% (n = 360,000); also: % is scaled to controls: 0 for no effect and ±100 for the full control effect; nearly all actives have a fitted effect of over 55% in size
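qHTS (up to 57 uM final) was run with 24 h compound exposure of reporter cells at 37 °C. Each well was multiplexed: SteadyGlo luminescence measured ATXN2-luciferase expression after a fluorogenic Gly-Phe-AFC viability readout (25 uM final).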
HT1080 IDH1KD tx = qHTS for induction of synthetic lethality in tumor cells producing 2HG: qHTS for the HT-1080-IDH1KD cell line; Potency, µM (titrated, usually from 46.1 µM), without a hit: top-dose activity, negative = toxicity, actives largely listed as cytotoxic; AID 686971, 2013; actives 2% (n = 360,000); HT-1080 IDH1 knockdown viability, ATP luminescence, 48 h;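 also: 0% = DMSO wells and -100% = cell-free medium wells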
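In this qHTS, HT-1080 cells depleted of IDH1 are exposed for 48 h at 37 °C to compound titrations. Toxicity is scored from CellTiter-Glo luminescence, with DMSO as full viability and medium alone as none.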
HT1080-NT tox = qHTS for induction of synthetic lethality in tumor cells producing 2HG: qHTS for the HT-1080-NT fibrosarcoma cell line; Potency, µM (series often up to 46.1 µM), for inactives: at the highest dose activity, negative = less viability, usual class: cytotoxic; actives 1.6% (n = 360,000); AID 686970, 2013; HT-1080-NT fibrosarcoma viability, CellTiter-Glo ATP luminescence, 48 h;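 also: NT is the 2HG producing partner of a matched IDH1 knockdown line; 0% = DMSO-treated cells and -100% = media-only wells without cells; nearly all actives have a fitted effect of over 55% in size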
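A 48-hour cytotoxicity screen used HT-1080-NT cells plated 2 hours before compound delivery. ATP-based CellTiter-Glo luminescence measured viability, normalized to DMSO and no-cell controls.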
S2 tox = Viability Counterscreen for Primary qHTS for Inhibitors of ATXN expression | S2 cells (HEK-293 line with an ATXN2-luciferase reporter) viability, CellTiter-Fluor protease fluorescence, 24 h | Potency, µM (titrated, usually from 56.7 µM), hits mostly cytotoxic | actives 0.49% (n = 400,000); also: nearly all actives have a fitted effect of over 40% in size
Starred values were filed as active, the others as inactive; i = inactive; ? = inconclusive; . = not tested or not shown; [ ] = remark or other dose. This is a sample that favours compounds with a hit; in the whole collection about 3.8% have one here. Calls follow the shape of the dose curve; as a rule, active = well fitted curve in the direction sought with a large enough effect; inconclusive = small, poorly fitted or top-dose-only effect, or another doubt; inactive = no such curve, though single readings can be large; an effect the other way counts as inactive or inconclusive. Potency is read from the fitted curve at half-maximal effect.

SMILES	TGFb SMAD3 inh	HepG2 tox	ATXN2 expr inh	HT1080 IDH1KD tx	HT1080-NT tox	S2 tox
COc1ccc2nc(NC(=O)c3cc(=O)c4ccccc4o3)sc2c1	26%	5%	31%	.	.	i
C/C(=N\NC(=O)c1ccc(O)cc1)c1ccc2c(c1)Nc1ccccc1S2	?	-31%	0%	8.2µM*	18µM*	i
C=C1C(=O)OC2C1CCC(C)C1C=CC(=O)C12C (stereo unspecified)	?	-1%	?	21µM*	?	?
COc1ccc(-c2cc(C)no2)cc1S(=O)(=O)Nc1ccccc1	-10%	-4%	2%	16µM*	?	i
CC(=O)c1ccc(C(=O)N(CCCN(C)C)c2nc3c(C)c(C)ccc3s2)cc1	?	-57%	-31%	.	.	i
COc1cc(OC)cc(-c2cc3nc(C)c(CCC(=O)NCc4ccccc4)c(C)n3n2)c1	-26%	8%	8.9µM*	-17%	-19%	?
O=S(=O)(Nc1ccc2c3c(cccc13)CC2)c1ccccc1	?	-31%	.	-4%	-9%	i
COc1ccc(OC)c(NC(=O)c2nc(S(=O)(=O)Cc3ccccc3F)ncc2Cl)c1	?	3.2µM*	.	.	.	.
COc1ccc(Br)cc1C(=O)Nc1ccc(NC(=O)c2ccco2)cc1	-21%	-17%	-3%	8%	11%	i
C[C@H](O)[C@@H]1C(=O)N2C(C(=O)O)=C(S[C@@H]3CN[C@H](CNS(N)(=O)=O)C3)[C@@H](C)[C@@H]12	.	.	-1%	.	.	.
O=Cc1cc2ccccc2nc1SCCCF	-13%	-1%	-19%[11.3 µM]	7.3µM*	16µM*	i
COc1ccc(Nc2ncc3c(n2)CCN(Cc2cc(Br)cs2)C3)c(OC)c1	-3%	2%	0%	.	.	i
CCCN(c1ccccc1F)S(=O)(=O)c1cc(-c2cc(C)no2)ccc1C	?	-21%	.	.	.	.
Cc1cc(NC(=O)CSc2nc(-c3cccs3)nc3ccccc23)no1	-23%	-9%	-19%	5.2µM*	5.8µM*	?
COc1ccc(C2=NOC(COc3ccc4c(C)cc(=O)oc4c3)C2)c(OC)c1 (stereo unspecified)	?	21%	-24%	5.8µM*	?	?
O=C(c1ccncc1)N1CCC2(CCC(CNC(=O)C3(N4CCOCC4)CCCCC3)O2)CC1 (stereo unspecified)	.	.	.	.	.	i
O=C(C1CCC1)N1CCc2cc(S(=O)(=O)Nc3ccc4c(c3)OCO4)ccc21	-4%	-17%	-11%	16µM*	-16%	i
Cc1cccc(-c2[nH]c(C(C)(C)C)nc2-c2ccc3c(c2)OCO3)n1	.	.	15µM*	.	.	.
COC(=O)c1ccccc1-c1c2ccc(=N)cc-2oc2cc(N)ccc12	-97%	-27%	?	10µM*	6.5µM*	.
Cc1cncn1CCc1nc2c3ccccc3nc(SCC(=O)Nc3cccc(Cl)c3)n2n1	?	-34%	25µM*	-17%	-17%	16µM*
C=CS(=O)(=O)c1c2cc(OC)ccc2nc2ccc(OC)cc12	?	14µM*	?	?	?	.
O=C(NCCCN1CCCCCC1)c1ccc2c(Cl)c3c(nc2c1)CCCC3	?	-47%	-4%	?	-9%	?
COc1ccc(CNC(=O)C(=O)NCCC2CCCCN2S(=O)(=O)c2ccccc2)cc1 (stereo unspecified)	-8%	0%	-12%	-7%	-4%	i
CCCn1ccc2c(OCC(=O)Nc3ccc(F)cc3F)cccc2c1=O	-13%	-16%	-11%	.	.	?
COc1ccc(-c2nc3c(c(SCC(=O)Nc4cccc(O)c4)n2)Cc2c(CO)cnc(C)c2O3)cc1	?	-24%	0%	0%	2%	i
SMILES	TGFb SMAD3 inh	HepG2 tox	ATXN2 expr inh	HT1080 IDH1KD tx	HT1080-NT tox	S2 tox
COc1ccc(Nc2nc(-c3cccs3)nc3ccccc23)cc1S(=O)(=O)N1CCOCC1	?	-37%	-4%	?	16µM*	i
COc1ccc(-n2c(CNc3ccc(C)cc3)nnc2SCC(=O)Nc2nc(-c3ccccc3)cs2)cc1	-2%	-22%	18µM*	-1%	-2%	22µM*
CCC(C(=O)NCCc1ccccc1)n1nc(C)c2sc3ccccc3c2c1=O (stereo unspecified)	?	0%	.	.	.	.
CC(=O)Nc1nc(C)c(-c2csc(Nc3cccc(C(C)=O)c3)n2)s1	?	-12%	.	-4%	?	?
Cc1ccc(-c2nnc3c(C(F)(F)F)nc4ccccc4n23)cc1	?	-42%	-6%	12%	4%	?
O=C(CCNc1ccc(Cc2ccncc2)cc1)c1cccc([N+](=O)[O-])c1	-9%	-13%	-30%	?	-6%	i
CC[C@@H](C(=O)[C@@H](C)[C@@H](O)[C@H](C)CCc1ccc(C)c(O)c1C(=O)O)[C@H]1O[C@](CC)([C@H]2CC[C@](O)(CC)[C@H](C)O2)C[C@@H]1C	10µM*	-101%	20µM*	6.5µM*	1.6µM*	13µM*
Cc1cc(C(=O)N2CCN(c3cc(Cl)ccc3C)CC2)c2c(C)nn(-c3ccccc3)c2n1	-1%	16%	-17%	.	.	i
